Results reported in PubChem BioAssay (Tox21).
Records with an inconclusive call do not appear. Entries that show only a call come without a potency. Some structures have more than one record in an assay (separate samples or runs), and their calls can disagree. The source made the active and inactive calls. The call rests on the fitted dose curve; in most records, active means well fitted cell-killing curve with a large enough effect in the repeat runs; inconclusive means weak or mixed curves, or effect the other way; inactive means no such curve, though single readings can be large or run the other way.

experiment: qHTS assay to identify small molecule antagonists of the sonic hedgehog signaling (Shh) pathway - cell viability counter screen (AID 1259367); details: NIH/3T3 Gli1-Luc viability, CellTiter-Fluor, 24 h; series mostly up to 92.4 µM; further: nearly all actives have a fitted effect of over 55% in size
Text: National Center for Advancing Translational Sciences [NCATS]
NIH Chemical Genomics Center [NCGC]
U.S. Environmental Protection Agency [EPA]
National Institutes of Environmental Health Sciences [NIEHS]
National Toxicology Program [NTP]
U.S. Food and Drug Administration [FDA]
The sonic hedgehog (Shh) pathway is essential for normal embryonic development. Dysregulation of the Shh pathway can cause severe developmental defects in organs. Therefore chemicals that interfere with the pathway are potential developmental toxicants. A cell line designated 3T3Gli1-Luc (DMB/OARSA/CFSAN/FDA, Laurel, MD), a NIH/3T3 derived clone containing stably integrated Gli1-Luc reporter is used to detect chemical interference of the Shh pathway, by changes in the expression of the firefly Luc gene under the control of the Gli1 transcriptional response element. This cell line was used to screen Tox21 libraries for identifying and prioritizing the potential developmental toxicants that interfere Shh pathway. Conditioned medium-stimulated mode was used to screen for chemicals inhibiting Shh signaling. The cytotoxicity of the compounds was tested in parallel by measuring the cell viability using CellTiter-Fluor assay system (Promega, Madison, WI) in the same wells.
Tox21 Assay Protocol Summary:
3T3 Gli1-Luc cells were dispensed at 2,000 per well in 5uL of culture medium into white solid bottom 1536-well plates (Greiner Bio-One, Monroe, NC) using a Multidrop Combi (Thermo Scientific, Waltham, MA) dispenser. The assay plates were incubated at 37 C and 5% CO2 for 4hr, and then 23nL of compounds dissolved in DMSO and positive control were transferred using a Pintool station (Wako, San Diego, CA). The compound transfer was followed by the addition of 1ul conditioned medium or assay buffer using two separate tips of Flying Reagent Dispenser (FRD, Aurora Discovery, San Diego, CA). The assay plates were incubated at 37C and 5% CO2 for 24hr. For viability read, after 23hr of compound treatment, 1uL of CellTiter-Fluor reagent (Promega Corporation, Madison, WI) was added to each well of the assay plates using Flying Reagent Dispenser (FRD, Aurora Discovery, San Diego, CA) and incubated the assay plates at 37C for 1hr. The fluorescence signal was quantified using a ViewLux plate reader (Perkin Elmer, Shelton, CT).
Potency means the concentration at half of the fitted maximal effect.

Row | SMILES | Potency | viability change, negative = cytotoxic
1 | CC1CC(=O)NN=C1c1ccc(NCC(C)(C)NCC(O)COc2cc(Cl)ccc2C#N)cc1 (stereo not given) | inactive | 
2 | CO[Si](C)(OC)OC | inactive | 
3 | CCCCCCCCCOC(C)=O | inactive | 
4 | Oc1cc(O)c(Cl)cc1Cl | inactive | 
5 | Cc1c(C(=O)NN2CCCCC2)nn(-c2ccc(Cl)cc2Cl)c1-c1ccc(Cl)cc1 | inactive | 
6 | O=C(N/N=C/c1ccc([N+](=O)[O-])o1)c1ccc(O)cc1 | 18.8 µM (active) | 
7 | C=CCOC(=O)/C=C\C(=O)OCC=C | inactive | 
8 | C=CCNc1nc(NCC=C)nc(N2CCN(C(c3ccc(F)cc3)c3ccc(F)cc3)CC2)n1 | inactive | 
9 | CC1=NN(c2ccc(C(=O)O)cc2)C(=O)C1 | inactive | 
10 | Cc1cc(O)c(C(C)C)cc1Cl | inactive | 
11 | CCCOC(=O)c1ccc(N)cc1 | inactive | 
12 | CC(=O)Oc1ccc2c(c1)CC[C@@H]1[C@@H]2CC[C@]2(C)[C@@H](O)CC[C@@H]12 | inactive | 
13 | COCc1c(C(C)C)nc(C(C)C)c(/C=C/[C@@H](O)C[C@@H](O)CC(=O)O)c1-c1ccc(F)cc1 | inactive | 
14 | CC(=O)OCC(=O)[C@H]1CC[C@H]2[C@@H]3CCC4=CC(=O)CC[C@]4(C)[C@H]3CC[C@]12C | inactive | 
15 | CC1=CC(=O)CC(C)(C)C1(O)/C=C/C(C)=C\C(=O)O (stereo not given) | inactive | 
16 | CC(C)CCCCCOC(=O)CCCCC(=O)OCCCCCC(C)C | inactive | 
17 | CC#N | inactive | 
18 | O=C1NCCN1 | inactive | 
19 | O=C(CCCCCCCCC#CI)Oc1ccccc1 | inactive | 
20 | C=CC(=C)CCCC(C)(C)OC(C)=O | inactive | 

Row | SMILES | Potency | viability change, negative = cytotoxic
21 | CC(CCc1ccc2c(c1)OCO2)NN (stereo not given) | inactive | 
22 | C=CC(=O)NCOCC(C)C | inactive | 
23 | NCC1CCCC(CN)C1 (stereo not given) | inactive | 
24 | CCC(Cc1ccccc1)(C(=O)c1ccc(N2CCOCC2)cc1)N(C)C (stereo not given) | inactive | 
25 | CCCCC/C(=C\c1ccccc1)CO | inactive | 
26 | CCCCN(CCCC)CCCOC(=O)c1ccc(N)cc1 | inactive | 
27 | CCCCC(CC)COC(=O)COc1ccc(Cl)cc1C (stereo not given) | inactive | 
28 | COc1ccc([C@@H]2Sc3ccccc3NC(=O)[C@@H]2O)cc1 | inactive | 
29 | C=CCCCCCCCCCCCCCCCC |  | 0.663% [at 8.39 µM] (inactive)
30 | COC(=O)[C@@H]1CC2=CC(=O)CC[C@]2(C)[C@@]23O[C@@H]2C[C@@]2(C)[C@@H](CC[C@@]24CCC(=O)O4)[C@H]13 | inactive | 
31 | Cc1oncc1C(=O)Nc1ccc(C(F)(F)F)cc1 | 61.1 µM (active) and inactive | 
32 | CN1CCN(c2c(F)cc3c(=O)c(C(=O)O)cn4c3c2OCN4C)CC1 |  | -1.18% [at 19 µM] (inactive)
33 | CO[C@H]1C=CO[C@@]2(C)Oc3c(C)c(O)c4c(O)c(c5c(c4c3C2=O)=NC2(CCN(CC(C)C)CC2)N=5)NC(=O)/C(C)=C\C=C/[C@H](C)[C@H](O)[C@@H](C)[C@@H](O)[C@@H](C)[C@H](OC(C)=O)[C@@H]1C | 23.8 µM (active) | 
34 | Cc1nc2ccccn2c(=O)c1CCN1CCC(C(=O)c2ccc(F)cc2)CC1 | inactive | 
35 | CCN(CC)CCNC(=O)c1ccc(NC(C)=O)cc1 | inactive | 
36 | O=C(Nc1ccc([N+](=O)[O-])cc1)Nc1ccc([N+](=O)[O-])cc1 | inactive | 
37 | CCc1cccc(N(C)C(N)=Nc2cccc3ccccc23)c1 | inactive | 
38 | CC(C)=CC=O | inactive | 
39 | CNC(=S)NC | inactive | 
40 | CC1CN(c2cc3c(cc2F)c(=O)c(C(=O)O)cn3-c2ccc(F)cc2F)CCN1 (stereo not given) |  | 5.63% [at 8.39 µM] (inactive)
